Source: PubChem BioAssay
Rows were chosen to be rich in hits. Some 1.2% of all compounds tested hit in one or more screens of this group.
N-glyco inh = blocks N-linked glycosylation in D54 reporter cells; D54 ERlucT glycosylation luciferase reporter, 24 h; percent of 100 nM tunicamycin response; reporter increase, % at 12.5 µM; actives 0.23% (n = 360,000);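 active means mean luciferase reporter signal, scaled so untreated is 0 and the glycosylation-blocking control 100, at or above a set limit in every replicate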;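 further: luciferase carries N-glycosylation sites so blocking glycosylation raises the light; 0% = median of neutral control wells and 100% = median of 100 nM tunicamycin wells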
NSD2 inh = blocks human histone methyltransferase NSD2. O96028. NSD2 peptide methylation, AlphaScreen, 120 min. inhibition, % at 12.5 µM. actives 0.54% (n = 310,000). AID 743445; in the data active means inhibition above about 50%
Casp6 inh = caspase-6 (human) enzyme inhibition; P55212; purified caspase-6, Z-VEID-R110 cleavage fluorescence; inhibition, % at 12.5 µM; actives 0.53% (n = 350,000); AID 686996;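 active means mean inhibition across replicates at least about 35%, with every replicate also reaching that limit, limit read from the data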;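 further: 0% = median of neutral control wells and 100% = no fluorescence left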
RAD52 anneal inh = RAD52 (human) annealing inhibition. recombinant RAD52 DNA annealing, FRET fluorescence. AID 651710. actives 0.46% (n = 360,000). inhibition, % at 18.7 µM. P43351;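 active means every replicate showing at least 50% inhibition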
Target sequence (P43351 whole entry, looked up): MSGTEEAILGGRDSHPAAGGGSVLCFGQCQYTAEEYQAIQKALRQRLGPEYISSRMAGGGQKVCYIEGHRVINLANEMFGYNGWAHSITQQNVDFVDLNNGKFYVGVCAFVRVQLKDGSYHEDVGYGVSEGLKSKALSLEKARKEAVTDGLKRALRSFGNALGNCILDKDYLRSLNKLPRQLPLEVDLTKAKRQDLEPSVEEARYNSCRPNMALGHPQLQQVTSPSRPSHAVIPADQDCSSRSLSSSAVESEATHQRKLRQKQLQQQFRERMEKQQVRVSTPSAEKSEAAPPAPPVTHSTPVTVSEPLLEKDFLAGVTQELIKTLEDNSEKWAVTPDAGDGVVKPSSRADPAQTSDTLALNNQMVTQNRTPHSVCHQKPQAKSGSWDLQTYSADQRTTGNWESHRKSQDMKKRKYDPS
RAD54 branch = RAD54 (human) branch migration inhibition; RAD54 Holliday junction branch migration, FAM/BHQ fluorescence; Q92698; inhibition, % at 10.4 µM; actives 0.14% (n = 360,000);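 active means mean normalized replicate activity at least 40 and at least half of replicates scoring 40 or more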;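 further: 0% = median of neutral control wells and 100% = median of positive control wells; inhibitors cause a drop in the FAM fluorescence signal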
An asterisk follows results filed as active; i = inactive; ? = inconclusive; · = not tested or not shown; ! = not confirmed by another sample.

SMILES	N-glyco inh	NSD2 inh	Casp6 inh	RAD52 anneal inh	RAD54 branch
Cc1noc(C)c1S(=O)(=O)Nc1cccc2c1O[C@H](CN(C)Cc1ccc(C(=O)O)cc1)[C@H](C)CN([C@@H](C)CO)C2=O	·	·	-3	-5	-7
C[C@H](CO)N1C[C@H](C)[C@H](CN(C)S(C)(=O)=O)Oc2c(NC(=O)Nc3ccc(F)cc3)cccc2C1=O	·	·	-3	6	0
CC[n+]1ccccc1/C=C/c1ccc(N(C)C)cc1	-5	11	-10	-225	-54
CN(C)CCN(C(=O)c1ccc2c(c1)OCCO2)c1nc2cc3c(cc2s1)OCO3	-5	12	4	0	34
COc1ccc(NC(=O)CSc2nc3nc(-c4cccs4)cc(C(F)(F)F)c3c(=O)[nH]2)c(OC)c1	3	10	·	·	-6
CC(=O)Nc1ccc(S(=O)(=O)NC2CC(=O)N(c3cccc(F)c3)C2)cc1 (stereo not given)	1	0	-2	-6	-2
Nc1cccc2nc3ccccc3cc12	?	·	·	·	106*
CNC[C@@H]1OCCCC[C@@H](C)Oc2ccc(NC(=O)Cc3ccccc3)cc2C(=O)N([C@H](C)CO)C[C@@H]1C	·	·	0	-9	1
O=C(O)c1ccccc1NS(=O)(=O)c1ccc(N/N=C/c2ccc(O)c(O)c2)c([N+](=O)[O-])c1	1	116*	64*	11	-17
NNc1cc([N+](=O)[O-])cc2c1C(=O)N(Cc1ccccc1)S2=O (stereo not given)	0	44	7	-22	·
CC1(C)NC(=O)N(CCCCOc2ccc(Cl)cc2)C1=O	-1	-2	·	·	5
O=S(=O)(N[C@H]1CC[C@H](CCn2cc(C3(O)CCCC3)nn2)O[C@@H]1CO)c1ccc(F)cc1	·	·	-1	-3	-1
CCN1CCn2c3c(c4cc(Cl)ccc42)CCCC31 (stereo not given)	-1	11	·	·	10
Cc1ccc(S(=O)(=O)N2CCCCC2)cc1NC(=O)COc1ccccc1	-2	-1	2	-6	0
CCN1C(=O)Nc2cccc3cccc1c23	30*	5	-1	-3	2
CC(C)CNS(=O)(=O)c1ccccc1C(=O)N1CCCCC1	1	-2	·	·	11
OCCCN=c1cc(-c2ccccc2)oc2ccc(Cl)cc12	58*	3	·	·	·
CC(c1ccccc1)N1C(=O)c2cccnc2C1=O (stereo not given)	2	-1	1	-3	2
Cc1ccc(C(=O)O)cc1-c1ccc(C=C2C(=O)c3ccccc3C2=O)o1	1	55*	37*	-26	·
CCOC(=O)C1=C(O)/C(=C/c2ccc(OCC(=O)O)c(OCC)c2)SC1=Nc1ccc(OC)cc1	-1	7	35*	13	·
O=C(CSc1nnc(-c2ccco2)n1-c1ccccc1Cl)Nc1cccc(C(=O)O)c1	2	7	55*	-15	4
O=CN/C=C/c1cc(O)ccc1O	3	·	70*	-16	-20
CC=Cc1ccc2n(c1=O)C[C@@H]1[C@@H](CO)[C@H](C(=O)NCc3ccccc3)N(CCC(F)(F)F)[C@H]21 (mixture of isomers)	·	·	-4	-17	-10
O=S(=O)(c1ccc(F)cc1)N1CCCCN2[C@@H](CO)[C@@H](c3ccc(-c4ccccc4F)cc3)[C@@H]2C1	·	·	-2	60*	2
COc1cc(/C=C2/C(=O)c3cccc([N+](=O)[O-])c3C2=O)c(Br)cc1O	4	55*	·	·	·
SMILES	N-glyco inh	NSD2 inh	Casp6 inh	RAD52 anneal inh	RAD54 branch
COc1cc(NC(C(=O)Nc2cccc(C(C)=O)c2)c2ccccc2)cc(OC)c1OC (stereo not given)	27*	18	·	·	·
CC1CCCC(C)N1/N=C/c1ccc(O)c(O)c1 (stereo not given)	-1	60*	25	-17	-6
COc1ccc2ccc3cccc[n+]3c2c1	3	1	-1	10	51*
C[C@@H]1CN([C@H](C)CO)S(=O)(=O)c2ccc(C#CC3CC3)cc2O[C@@H]1CN(C)Cc1cccnc1	·	·	3	6	-3
O=C(NC[C@@H]1CC[C@@H]2[C@@H](CN2C(=O)NC2CCCC2)O1)c1ccc2c(c1)OCO2	·	·	17	112*	·
CC(C)NC(=O)N(C)C[C@@H]1Oc2cc(-c3cccnc3)ccc2S(=O)(=O)N([C@@H](C)CO)C[C@H]1C	·	·	0	-6	16
c1cncc(-c2noc(C34CC5CC(CC(C5)C3)C4)n2)c1	-4	-9	·	·	6
COc1ccccc1C(=O)NNS(=O)(=O)c1ccc(F)cc1	1	-2	1	-15	3
Cc1ccc2nc(-c3ccc(SCC(=O)Nc4nnc(C)s4)nc3)[nH]c2c1	102*	·	·	·	·
C[C@@H]1CN([C@@H](C)CO)C(=O)c2cc(NC(=O)Nc3cccc4ccccc34)ccc2O[C@@H](C)CCCCO[C@H]1CN(C)S(=O)(=O)c1ccc(F)cc1	·	·	2	3	·
COC(=O)c1ccc(CNC(=O)COC(=O)c2ccccc2-c2ccccc2)cc1	-2	2	59*	-5	-6
Cc1ccc(-c2ccc3c(c2)O[C@@H](CN(C)C(=O)CN(C)C)[C@H](C)CN([C@H](C)CO)S3(=O)=O)cc1	·	·	-2	18	7
C[C@@H]1CN([C@@H](C)CO)C(=O)c2cc(NC(=O)NC3CCCCC3)ccc2O[C@@H]1CN(C)C	·	·	1	-9	19
CCOC(=O)c1c(NC(=O)c2ccc(S(=O)(=O)N3CCOCC3)cc2)sc2c1CC(C)(C)NC2(C)C	2	-3	-5	-13	3
CCN1/C(=C\c2ccc3cc(C)ccc3[n+]2CC)Sc2cc(C)c(C)cc21	14	54*	-25	i	i
Fc1cccc(-c2ccc(C3[C@@H]4CN(Cc5ccccc5F)C[C@H]3N4)cc2)c1 (stereo not given in full)	·	·	0	83*!	·
C[C@H]1CN([C@@H](C)CO)C(=O)c2cc(C#Cc3ccncc3)cnc2O[C@H]1CN(C)C(=O)CN(C)C	·	·	-1	-16	·
COc1ccc2c3c(n(C)c2c1)[C@H](CO)N(Cc1ccccc1)CC31CN(C(=O)Nc2cccc(F)c2)C1	·	·	0	-13	·
O=C(C[n+]1ccc(CCSc2ccc(F)cc2)cc1)c1ccccc1	-1	·	·	·	87*
O=C1C=C(Nc2ccccc2C(=O)O)c2ccccc2C1=O	5	·	89*	-11	-11
CCOc1cccc(C(=O)Nc2cccc(-c3nnc(-c4ccccc4)o3)c2)c1	-5	-1	-2	-1	-3
C[C@@H]1CN([C@@H](C)CO)C(=O)Cc2cc(NC(=O)c3ccncc3)ccc2O[C@H]1CN(C)C(=O)Nc1ccccc1	·	·	-1	4	16
C[C@H](CO)N1C[C@H](C)[C@H](CN(C)Cc2ccccn2)Oc2cc(-c3ccc(C#N)cc3)ccc2S1(=O)=O	·	·	0	2	-2
NC(=O)CC(NC(=O)Cc1ccc(Cl)cc1)c1ccc(NCC2CC2)c([N+](=O)[O-])c1 (stereo not given)	43*	·	1	-96	-10
Cc1nnc(SCC(=O)NC2CCCCCC2)n1C(C)C	1	·	44*	-6	0
